GIRK2 activator – Activates human GIRK2-containing potassium channels; AID 1259324; activation (% efficacy), % for hits at 37.5 µM; 34,000 tested, under 10 active; HEK293 GIRK2/NPY4 cells, thallium flux fluorescence;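 active = primary screen hit, no activity in plain HEK293 cells, and in GIRK2-only cells above 5% efficacy rising with concentration; inactive = the rest, including fluorescent compounds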;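 note: efficacy is normalized control-subtracted fluorescence 15 s after thallium addition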
Target sequence (P48051 whole entry, looked up): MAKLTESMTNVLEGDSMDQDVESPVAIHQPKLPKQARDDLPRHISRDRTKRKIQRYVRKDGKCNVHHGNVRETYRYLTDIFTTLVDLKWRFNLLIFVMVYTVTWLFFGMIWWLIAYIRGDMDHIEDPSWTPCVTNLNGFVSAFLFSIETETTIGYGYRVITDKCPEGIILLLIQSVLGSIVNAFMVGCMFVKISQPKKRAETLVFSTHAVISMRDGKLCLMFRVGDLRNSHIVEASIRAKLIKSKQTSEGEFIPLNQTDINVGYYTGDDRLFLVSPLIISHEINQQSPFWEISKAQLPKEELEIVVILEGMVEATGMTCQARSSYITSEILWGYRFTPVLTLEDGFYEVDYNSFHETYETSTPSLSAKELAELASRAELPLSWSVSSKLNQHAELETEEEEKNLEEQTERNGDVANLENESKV
GluA2 TARP mod – modulators of AMPA receptor GluA2-stargazin complexes. O88602+P19491. HEK293 GluA2+stargazin, membrane potential dye (FDSS), glutamate EC50; hits were called plate by plate, in both directions. calls only at 30 µM. 3.5% of 40,000 active;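 active = any of four per-well response measures lying three or more SD from its plate-wide compound average, in either direction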
Calls only; 0 = inactive; - = not tested or not shown; + = active, no number; ! = a repeat was not active. The full list was thinned out, with hits kept by preference.

SMILES	GIRK2 activator	GluA2 TARP mod
COc1ccc(OCC(O)Cn2c(C3CC(=O)N(c4ccc(C)cc4)C3)nc3ccccc32)cc1 (stereo not given)	0	0
COc1cccc(C(=O)NCCS(=O)(=O)N2CCOCC2)c1	-	0
Cc1nc(NC(=O)c2cccc(Br)c2)sc1C	0	+
COc1ccc(NC(=O)Cn2c(=O)n(C(C)C)c(=O)c3nscc32)cc1Cl	0	0
COc1ccc(S(=O)(=O)Nc2ccccc2C(=O)Nc2ccc([N+](=O)[O-])cc2OC)cc1	0	+
CC(C)CNC(=O)C(=O)NCC1CCN(Cc2cccs2)CC1	0	0
O=C(NCc1ccsc1)C(=O)Nc1ccc2c(c1)OCO2	0	0
COc1ccc(S(=O)(=O)N2CCCOC2CNC(=O)C(=O)NC2CCCC2)cc1OC (stereo not given)	-	0
CCS(=O)(=O)N1CCN(c2ccc(Nc3cccc(C)n3)nn2)CC1	0	+
Cc1cccc(NC(=O)Cn2nc3n(c(=O)c2=O)CCN3c2ccccc2)c1C	0	0
Cc1ccccc1N1CC(c2nc3ccccc3n2CC(=O)N2CCOCC2)CC1=O (stereo not given)	0	0
Cn1ccc(C(=O)N(Cc2cccnc2)c2nc3c(Cl)cccc3s2)n1	0	0
Cc1cc(N2CCCCC2)nc(N2CCN(C(=O)Cc3ccccc3)CC2)n1	0	+
Cc1ccsc1C(=O)NC1(c2nc(-c3cnccn3)no2)CCCCC1	0	0
CCOc1cccc2sc(N(CCN3CCOCC3)C(=O)c3ccc(C)c(C)c3)nc12	0	0
O=C(Nc1c(F)cccc1F)N(Cc1ccccn1)Cc1ccco1	0	-
CCOC(=O)C1CCN(C(=O)Cc2csc(Nc3cccc(Cl)c3)n2)CC1	0	0
Cc1ccc(N2CC(c3nc4ccccc4n3Cc3ccccc3C)CC2=O)cc1 (stereo not given)	-	0
O=C(Nc1ccc(N2CCCCC2=O)cc1)Oc1ccccc1	0	0
CCN(CC)C(=O)CSc1ccc([N+](=O)[O-])cc1[N+](=O)[O-]	-	0
O=C(Nc1ccc(Cl)cc1)N(CCCO)CC(O)Cn1c2ccccc2c2ccccc21 (stereo not given)	0	+
Cc1cc(C)n(-c2nc3c(c(=O)n2CC(=O)NCc2ccco2)CCCC3)n1	0	+
CCCC(=O)Nc1ccc(O)c(C(=O)/C=C/c2ccc(C(=O)O)cc2)c1	-	0
CCN(CC)c1ccc(N2C(=O)/C(=C/c3ccc(OC)cc3OC)SC2=S)cc1	-	0
CCCNC(=O)C(=O)NCC1CCN(C2CCCC2)CC1	0	0
SMILES	GIRK2 activator	GluA2 TARP mod
CC1CCN(S(=O)(=O)c2ccc(-c3nc(C#N)c(NCc4ccc5c(c4)OCO5)o3)cc2)CC1	0	0
COc1ccc(NC(=O)c2ccc(S(=O)(=O)C(C)C)cc2)c2ccccc12	0	0
CCOc1cccc2sc(NC(=O)c3cc(C)nn3CC)nc12	-	+
Cc1cccc(Nc2ccc(N3CCN(S(=O)(=O)N(C)C)CC3)nn2)n1	0	+
O=C(Cc1cc(-c2ccccc2)on1)NCCCN1CCOCC1	0	-
COc1ccccc1-c1ccc(=O)n(Cc2cccc3ccccc23)n1	0	0
COc1ccc(S(=O)(=O)N2CCCCC2CC(=O)NC2CCCCCC2)cc1 (stereo not given)	-	+
COc1cc(-c2nnc(NC(=O)c3ccc(OC(C)C)cc3)o2)cc(OC)c1OC	-	0
COc1ccc(-c2ccc(OCCNS(=O)(=O)c3cc(C)c(OC)cc3C)nn2)cc1	0	0
Cc1ccc(C(CNC(=O)COc2ccc3ccccc3c2)N2CCOCC2)cc1 (stereo not given)	0	+
Cc1cccc(-n2ncc3c(=O)[nH]c(-n4nc(C)cc4NC(=O)C4CC4)nc32)c1	0	0
CCCCOCC(O)CN1CCN(C(=O)OCC)CC1 (stereo not given)	0	0
COCCNC(=O)CCc1csc(NC(=O)c2ccc[nH]c2=O)n1	0	+
O=C1c2ccccc2C(O)(Cc2ccccc2)N1CCCN1CCOCC1 (stereo not given)	-	0
CCOc1ccc(NC(=O)c2ccc(S(=O)(=O)c3ccccc3)nc2)cc1	0	0
c1ccc(CNc2nc(N3CCOCC3)nc3ccccc23)cc1	-	+
COc1ccc(OCC(=O)Nc2ccc(CC(=O)N3CCOCC3)cc2)cc1	0	+
Cc1cc(-c2nnc(NC(=O)c3ccc(S(=O)(=O)N(C)C)cc3)o2)nn1C	0	+
C=CCNC(=O)Nc1nc(C(=O)OCC)cs1	0	0
O=C(Cc1ccc(F)cc1)NCC(c1ccc(F)cc1)N1CCOCC1 (stereo not given)	-	0
COc1ccc(N2C(=O)CN(CCc3ccccc3OC)C3CS(=O)(=O)CC32)cc1 (stereo not given)	0	0
COc1cc(OC)cc(C(=O)Oc2c(S(=O)(=O)c3ccccc3)c(C)nn2C(C)(C)C)c1	-	0
O=C1CC(c2nc3ccccc3n2CC2CCCCC2)CN1CCc1ccccc1 (stereo not given)	-	+
CCOc1cccc2sc(NC(=O)c3ccnn3C)nc12	-	0
CCOc1cn(-c2ccc(F)cc2)nc1C(=O)N1CCCCC1	0	0
SMILES	GIRK2 activator	GluA2 TARP mod
NC(=O)CSc1nc(-c2ccccc2)c(NC(=O)CCCc2ccccc2)s1	0	+
CCOC(=O)c1sc(NC(=O)C2CCCN2S(C)(=O)=O)nc1-c1ccccc1 (stereo not given)	0	0
COc1ccccc1NC(=O)Nc1ccc(Nc2ccc(-n3nc(C)c(C)c3C)nn2)cc1	0	0
CCOCC(=O)Nn1cnc2c(cnn2C(C)(C)C)c1=O	-	+
NC(=O)C1Cc2ccccc2N1C(=O)c1ccc2c(c1)OCO2 (stereo not given)	0	0
COc1ccc(NC(=O)NCC(O)Cc2ccccc2)cc1OC (stereo not given)	0	0
COc1ccc(S(=O)(=O)N2CCCc3cc(NS(=O)(=O)c4ccccc4)ccc32)cc1	-	0
O=C(NCC(c1ccco1)N1CCOCC1)C1CC=CCC1 (stereo not given)	0	+
CSCCC(C)(O)CNS(=O)(=O)c1ccc(Cl)s1 (stereo not given)	0	+
Cc1ccc(-c2nn(C)c(=O)c3ccccc23)cc1CNS(C)(=O)=O	-	0
COc1ccc(S(=O)(=O)N2CCCCC2CC(=O)NCCc2ccc(Cl)cc2)cc1 (stereo not given)	-	0
COc1ccc(-c2nc(SC(CC(=O)NCCc3ccccc3)c3ccc(OC)cc3)n[nH]2)cc1 (stereo not given)	-	+
O=C(NCc1ccccc1Cl)C(=O)NCC1CCN(C(=O)COc2ccccc2)CC1	0	0
CCOC(=O)c1c(SCC(=O)NCCc2ccccc2)nc(=O)[nH]c1C	0	0
COc1nn(C)cc1C(=O)Nc1ccc2c(c1)N(C(=O)C1CC1)CC2	0	+
O=C(NCC(O)c1ccsc1)c1cc(C(F)(F)F)cc(C(F)(F)F)c1 (stereo not given)	0	0
CCCS(=O)(=O)N1CCN(c2cc(-n3ccnc3)ncn2)CC1	0	0
COc1ccc(-c2nnc3ccc(OCCNC(=O)C4CC4)nn23)cc1	0	+
CCOC(=O)C(C)Sc1ccnc2c1c(=O)n(C)c(=O)n2C (stereo not given)	0	0
COc1ccccc1CNC(=O)CC1CCCCN1S(=O)(=O)c1ccccc1 (stereo not given)	-	0
O=C(NCC(O)(c1cccs1)C1CC1)C1c2ccccc2Oc2ccccc21 (stereo not given)	0	+
CS(=O)(=O)c1ccc(C(=O)Nc2nnc(CS(=O)(=O)c3ccccc3)o2)cc1	0	0

Screens deposited in PubChem by several laboratories.
